Menin MLL FP FL: inhibitors of human menin-MLL interaction, wild-type MLL peptide; Fluorescence polarization, fluorescein-MLL peptide displacement from menin; FP activity change, % at 61.4 µM; 290,000 tested, under 10 active; AID 1766; active means well fitted curve in the direction sought with a large enough effect in the polarisation, not every such curve was filed as active; inconclusive means small, poorly fitted or top-dose-only effect, or effect the other way, or a change in a side signal; inactive means no such curve, though single readings can be large or run the other way; the % refers to the polarisation; further: % of control where 0% means no effect
CXXC DNA block: MLL CXXC-DNA interaction inhibition; Q03164; MLL-CXXC / FITC-HOXA9 DNA fluorescence polarization; Potency, µM (series often up to 115 µM), for inactives: at the top dose activity change, negative = inhibition, hits mostly inhibitors; hit rate 0.037% among 290,000; AID 2662; active means well fitted inhibition curve with a large enough effect in the polarisation, with a control signal flat, not every such curve was filed as active; inconclusive means small, poorly fitted or top-dose-only effect, or effect the other way, or a change in a side signal; inactive means no such curve, though single readings can be large or run the other way; the % refers to the polarisation; further: potency means the concentration at half of the fitted maximal effect
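Fluorescence polarization: 7 uM MLL-CXXC (stock) preincubated 5 min with compounds, then 50 nM fluorescein-HOX-A9 DNA (stock) added; 30 min ambient. Buffer 50 mM Tris-HCl pH 7.5, 50 mM NaCl, 1 mM DTT, 0.05% BSA.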
Menin MLL FP TR: inhibitors of human menin-MLL interaction, mutant MLL peptide; Menin + Texas Red MLL mutant peptide, fluorescence polarization; Potency, µM (highest dose often 61.6 µM), inactives show at the top dose FP activity change, negative = inhibition, most hits filed as inhibitors; hit rate 0.23% among 270,000; active means well fitted inhibition curve with a large enough effect in the polarisation, with a control signal flat, not every such curve was filed as active; inconclusive means small, poorly fitted or top-dose-only effect, or effect the other way, or a change in a side signal; inactive means no such curve, though single readings can be large or run the other way; the % refers to the polarisation; further: potency means the concentration at half of the fitted maximal effect; % of control where 0% means no effect
hERG WT inh: KCNH2 (human, wildtype) channel inhibition. hit rate 0.37% among 340,000. U2OS, BacMam KCNH2, thallium flux FluxOr; stronger effect = lower value. AID 720551. activity change, % at 1.84 µM;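 active means maximum activity change below -70%; inconclusive means maximum activity change between -70% and -50%; inactive means maximum activity change above -50%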; further: on the % scale 0 is the no-effect control and ±100 the full control effect
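U2OS cells were transduced with wild-type KCNH2 virus (2.03 x 10^8 / mL) for 4 h at room temperature, then cultured overnight at 37 C. Thallium flux was read with FluxOr dye. Rate constants were normalized to DMSO controls.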
KCNH2 3.1 inh: inhibitors of human KCNH2 3.1 potassium channel isoform. AID 720553. U2OS KCNH2 3.1, thallium flux FluxOr; stronger effect = lower value. hit rate 0.95% among 340,000. activity change, % (tested at about 1.8 µM);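 active means maximum activity change below -70%; inconclusive means maximum activity change from -70% to -50%; inactive means maximum activity change above -50%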;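 further: thallium influx rate constant from kinetic fluorescence after stimulation buffer; on the % scale 0 is the no-effect control and ±100 the full control effect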
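Virally transduced U2OS (3.1 isoform, 4 h infection in dark at RT) → overnight 37 C → FluxOr + Red40 in HBSS/HEPES, 45 min → stimulation buffer, 2 min kinetic read → rate constant vs DMSO controls.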
The depositor's hits bear a star; ? = inconclusive; · = no result given; [ ] = dose if it differs, or a comment. A selection: hits, their analogues and other compounds. The true share with any hit is near 1.1%.

SMILES | Menin MLL FP FL | CXXC DNA block | Menin MLL FP TR | hERG WT inh | KCNH2 3.1 inh
Cc1cc(N2CCOCC2)nc2ccc(NC(=S)N3CCN(c4ccccc4)CC3)cc12 | -7 | 2% | -11% | 0 | 17
COc1ccc2[nH]cc(CCNc3cc(-c4c(C)noc4C)ncn3)c2c1 | 0 | · | 10% | · | ·
COc1ccccc1C1CCN(Cc2ccccc2)CC1 | -1 | -8% | ? | 19 | 0
O=C(CN(Cc1ccco1)S(=O)(=O)c1ccccc1)N/N=C/c1ccccc1C(=O)O | -2 | 20% | 3% | -2 | -104*
COc1cccc(-c2cc(C(=O)Nc3nc4ccccc4s3)c3ccccc3n2)c1 | 4 | 1% | 28µM* | -12 | -6
O=C(NN=C1CCCC1)c1cc(-c2ccccc2)n[nH]1 | -2 | 19% | -2% | -1 | 5
CCN(CC)CCCN(C(=O)c1cccs1)c1nc(-c2ccc(OC)cc2)cs1 | 3 | -4% | -4% | 27 | ?
N=c1n(CC(=O)c2ccc([N+](=O)[O-])cc2)c2ccccc2n1Cc1ccccc1 | 3 | 37% | -15% | 7 | -75*
CCN1/C(=C/c2sc(-c3ccccc3C)c[n+]2C)Sc2ccccc21 | -2 | 0% | 25µM* | -7 | -1
Cc1nc2c(sc(=S)n2Cc2ccco2)c(=O)n1CC(=O)Nc1cc(F)ccc1F | -3 | -9% | ? | 19 | ?
CCOC(=O)N1CCc2c(sc(NC(=O)CN3CCN(C)CC3)c2C(=O)Nc2ccccc2)C1 | ? | 4% | ? | ? | -97*
Cc1cc[n+](-c2ccccc2)c2ccccc12 | 4 | 2% | -11% | -10 | 17
CCOc1cc(C(=O)N2CCC(CC3CC(c4ccccc4)=NO3)(C(=O)NCc3ccc(OC)cc3)CC2)cc(OCC)c1OCC (stereo not drawn) | · | · | · | 9 | -8
COc1ccc(CCNC(=O)C2CC(O)CN2S(=O)(=O)c2ccc(Cl)cc2)cc1OC (stereo not drawn) | · | · | · | 7 | 6
CN1CCC(=O)N([C@H](CSc2ccc(Br)cc2)c2ccccc2)CC1 | -2 | 3% | · | -7 | -98*
O=[N+]([O-])c1ccccc1S(=O)(=O)N1CCN(c2ccccc2)CC1 | 1 | 4% | ? | 8 | -9
COC(=O)c1ccccc1S(=O)(=O)N1CCC(C(=O)OC(C)C(=O)N(C)Cc2ccccc2)CC1 (stereo not drawn) | · | · | · | 2 | -5
CC(C(=O)Nc1ccccc1-c1ccccc1)N1CCN(C(=O)c2ccccc2)CC1 (stereo not drawn) | -5 | -12% | · | 23 | 12
COc1ccc(CCNC(=O)COc2ncnc3cc([N+](=O)[O-])ccc23)cc1 | 2 | 4% | 5% | 1 | -107*
CCc1nnc(NC(=O)Cc2c[nH]c3ccccc23)s1 | 1 | 4% | 29% | 36 | -144*
CN1CCC(N(C)CC(=O)Nc2ccc3c(c2)OC(F)(F)O3)CC1 | 1 | -11% | · | -9 | -22
COC(=O)C1=C(C(=O)OC)[C@@H]2N(Cc3ccccc3)c3ccccc3[C@@]23C[C@@H](C(=O)OC)N(S(=O)(=O)c2ccc(OC)cc2)C3=N1 | 0[11.7 µM] | · | -7%[11.7 µM] | · | ·
OCCN1CCN(c2nc(NCc3ccco3)c3ccccc3n2)CC1 | 2 | 4% | 1% | 18 | -19
Brc1cccc(CN2CCCCCC2)c1 | 2 | -11% | -1% | 3 | -2
Cc1ccc(S(=O)(=O)c2nnn3c2nc(NCCCN2CCCC2=O)c2ccccc23)cc1C | -8 | 21% | 1% | 5 | -9
SMILES | Menin MLL FP FL | CXXC DNA block | Menin MLL FP TR | hERG WT inh | KCNH2 3.1 inh
CCOc1ccc2ncc(C(=O)c3ccc(OC)cc3)c(N3CCN(CC)CC3)c2c1 | -7 | 3% | -26% | ? | -75*
O=C(O)c1ccc(-c2ccccc2C(F)(F)F)s1 | 2[94.6 µM] | · | 0%[94.6 µM] | · | ·
Cc1cccc(NC(=O)c2ccc(NCCc3ccccc3)c([N+](=O)[O-])c2)c1 | 8 | 22% | 14% | -16 | -189*
COc1ccc(C(=O)Nc2ccc(NC(=O)c3cccs3)c(OC)c2)cc1Cl | 0 | 1% | ? | 2 | -83*
CSc1nc(N2CCN(Cc3ccc4c(c3)OCO4)CC2)c2ccccc2n1 | -9 | -1% | -29% | -1 | -73*
CCOC(=O)c1c(S(=O)(=O)NCC(=O)Nc2ccc(OC)cc2)c(C)n(C)c1C | · | 5% | · | -1 | -162*
